Laboratory results: ChEMBL document CHEMBL1157539, “Thousands of chemical starting points for antimalarial lead identification” (Nature, 2010)

These compounds were tested on Plasmodium falciparum (assay: GSK_TCMDC: Inhibition of Plasmodium falciparum Dd2 in whole red blood cells, using parasite LDH activity as an index of growth. Test compounds present at 2uM).
Assay type: functional

| SMILES | Inhibition [%] |
| --- | --- |
| CCn1cnc2c(N3CCCS3(=O)=O)cc(C(=O)N[C@@H](Cc3ccccc3)[C@H](O)CNC(C)(C)c3cccc(C(F)(F)F)c3)cc21 | 97 |
| O=C(CCc1ccccc1)NC(c1ccc(Cl)cc1)c1ccc2cccnc2c1O (stereo not given) | 49 |
| Cc1cc(NC(=O)c2ccco2)ccc1OC1CCN(Cc2ccc(F)cc2)C1.O=C(O)C(F)(F)F (stereo not given) | 92 |
| COc1ccc2nccc([C@@H](O)CN3CCC(NC(=O)C(c4cc5ccccc5o4)N4CCN(C(c5ccccc5)c5ccccc5)CC4)CC3)c2c1 (stereo not given in full) | 100 |
| O=c1cc(NCCCNC(CNCCc2ccccc2)c2cc(Br)cc(Br)c2)[nH]c2ccccc12 (stereo not given) | 53 |
| CN1CCN(c2ccc(Nc3c4ccccc4nc4ccccc34)cc2)CC1 | 94 |
| CCN(CCCN1CCCCC1)c1cc(C)nc(Nc2ccc(C)c(Cl)c2)n1.O=C(O)C(F)(F)F | 100 |
| Cc1c(CCC#N)c(NCc2ccccc2)n2c(nc3ccccc32)c1C#N | 99 |
| Cl.N#Cc1ccc2c(c1)CCN(CCC1CCC(NC(=O)/C=C/c3nc4ccccc4s3)CC1)CC2 (stereo not given) | 0 |
| O=C(Nc1ccc(Cl)cc1C(=O)Nc1ccncc1)c1ccc(Cl)cc1Cl | 75 |
| CCCCN1CC[C@@H](CCC(O)c2cc(OCCC)nc3ccc(OC)cc23)[C@@H](CC)C1.O=C(O)C(=O)O (stereo not given in full) | 99 |
| CC(C)N1CCN(C(CN2CCN(CCCOc3ccc4nonc4c3)CC2)c2ccc(F)cc2)CC1.Cl (stereo not given) | 40 |
| CC(O)C1CCCCN1C(=O)c1cccc(-c2cccc(-c3nc4cc(C(F)(F)F)ccc4[nH]3)c2)c1 (stereo not given) | 100 |
| COc1cccc(CN2CCCC(CCC(=O)Nc3ccc(C(F)(F)F)cc3)C2)c1O (stereo not given) | 97 |
| O=C(Nc1ccc(Cn2ncc(N3CCCNCC3)c(Cl)c2=O)cc1)Nc1ccc(-c2ccccc2)cc1 | 41 |
| Cn1cncc1-c1ccc2ncnc(Nc3ccc(OCc4ccccc4)cc3)c2c1 | 99 |
| CCC(=O)c1ccc(-c2ccc(=O)n(CC(=O)N(CCN(CC)CC)Cc3ccc(-c4ccc(C(F)(F)F)cc4)cc3)n2)cc1 | 67 |
| CC(Cc1ccc(NC(=O)c2ccc(NCCc3ccccc3)cc2)cc1)NCCc1cccc(Cl)c1.Cl (stereo not given) | 1 |
| O=C1C(c2ccccc2)=C(Nc2cccc([N+](=O)[O-])c2)c2ccccc21 | 88 |
| CN(Cc1cccc(O)c1)C1CCN(c2cc(NC(=O)c3cccc(F)c3)ccn2)CC1.O=C(O)C(F)(F)F | 37 |

| SMILES | Inhibition [%] |
| --- | --- |
| CC(C)C1C(O)=C(c2ccc3ccccc3c2)C(=O)N1Cc1ccsc1 (stereo not given) | 82 |
| C=CCn1c(Sc2ccc(C#N)c([N+](=O)[O-])c2)nnc1-c1cc(OC)cc(OC)c1 | 84 |
| CCCN(Cc1nnc(-c2cccs2)o1)C(=O)CSc1nnnn1-c1cc(C)cc(C)c1 | 71 |
| NC(=O)c1ccccc1OCC(=O)Nc1cccc(-c2cccc(-c3nc4ccccc4[nH]3)c2)c1 | 46 |
| COc1cc(NC(=O)c2sc(-c3ccc(Cl)cc3)cc2NC(=O)CN2CCCC2)ccc1OCCN1CCCC1.Cl | 79 |
| Cc1ccc(Oc2ccc(NC(=O)CNc3ccccc3N3CCCC3=O)cc2)cc1 | 97 |
| Cl.N#Cc1ccc2c(c1)CCN(CCC1CCC(NC(=O)/C=C/c3ccc4[nH]ccc4c3)CC1)CC2 (stereo not given) | 27 |
| CCOC(=O)c1ccc(NC(=O)Nc2cccc(-c3ccc(-c4nc5ccccc5[nH]4)cc3)c2)cc1 | 86 |
| O=C(O)C(F)(F)F.Oc1ccc(CCCNc2nc(NCc3cccc4ccccc34)nc(NC3CCNCC3)n2)cc1 | 0 |
| CN(C)Cc1c(O)ccc2[nH]c(-c3cccc(F)c3)nc12 | 71 |
| O=[N+]([O-])c1ccccc1/C=N/Nc1ccnc2ccc(C(F)(F)F)cc12 | 36 |
| Cc1ncccc1C(=O)Nc1cccc(-c2cccc(-c3nc4cc(C(F)(F)F)ccc4[nH]3)c2)c1 | 30 |
| COc1cc(NC(=O)CCCN2CCN(c3cccc(Cl)c3Cl)CC2)ccc1N1CCN(C(C)C)CC1.Cl | 59 |
| CN1CCC(C(=O)Nc2ccc(-c3ccc(-c4nc5cc(C(F)(F)F)ccc5[nH]4)s3)cc2)CC1 | 95 |
| CCOc1c(Cl)cc(Cl)cc1CNCCCNc1nc2ccccc2[nH]1.Cl | 1 |
| Cc1ncccc1-c1cccc2c(NC(=O)Nc3ccc4nccc(N5CCN(C)CC5)c4c3)cccc12.Cl | 96 |
| Clc1ccc(CNCCCCCCNCc2ccc(Cl)cc2)cc1.O=C(O)c1ccc2ccccc2c1O | 28 |
| O=C(/C=C/C=C/c1ccccc1)NCCCCCN1CCC(c2c[nH]c3ccccc23)CC1 | 7 |
| Cc1ccc2nc(C)cc(Nc3ccccc3O)c2c1.Cl | 6 |
| Cc1ccc(Cc2c(C)nc3nc(N)nc(N)c3c2C)cc1.Cl | 1 |

These compounds were tested on HepG2 (assay: GSK_TCMDC: Percent inhibition of human HepG2 cell line. Test compounds present at 10uM.).
Assay type: functional

| SMILES | Inhibition [%] |
| --- | --- |
| CCn1cnc2c(N3CCCS3(=O)=O)cc(C(=O)N[C@@H](Cc3ccccc3)[C@H](O)CNC(C)(C)c3cccc(C(F)(F)F)c3)cc21 | 9 |
| O=C(CCc1ccccc1)NC(c1ccc(Cl)cc1)c1ccc2cccnc2c1O (stereo not given) | 59 |
| Cc1cc(NC(=O)c2ccco2)ccc1OC1CCN(Cc2ccc(F)cc2)C1.O=C(O)C(F)(F)F (stereo not given) | 5 |
| COc1ccc2nccc([C@@H](O)CN3CCC(NC(=O)C(c4cc5ccccc5o4)N4CCN(C(c5ccccc5)c5ccccc5)CC4)CC3)c2c1 (stereo not given in full) | 18 |
| O=c1cc(NCCCNC(CNCCc2ccccc2)c2cc(Br)cc(Br)c2)[nH]c2ccccc12 (stereo not given) | 0 |
| CN1CCN(c2ccc(Nc3c4ccccc4nc4ccccc34)cc2)CC1 | 0 |
| CCN(CCCN1CCCCC1)c1cc(C)nc(Nc2ccc(C)c(Cl)c2)n1.O=C(O)C(F)(F)F | 32 |
| Cc1c(CCC#N)c(NCc2ccccc2)n2c(nc3ccccc32)c1C#N | 16 |
| Cl.N#Cc1ccc2c(c1)CCN(CCC1CCC(NC(=O)/C=C/c3nc4ccccc4s3)CC1)CC2 (stereo not given) | 6 |
| O=C(Nc1ccc(Cl)cc1C(=O)Nc1ccncc1)c1ccc(Cl)cc1Cl | 8 |
| CCCCN1CC[C@@H](CCC(O)c2cc(OCCC)nc3ccc(OC)cc23)[C@@H](CC)C1.O=C(O)C(=O)O (stereo not given in full) | 23 |
| CC(C)N1CCN(C(CN2CCN(CCCOc3ccc4nonc4c3)CC2)c2ccc(F)cc2)CC1.Cl (stereo not given) | 0 |
| CC(O)C1CCCCN1C(=O)c1cccc(-c2cccc(-c3nc4cc(C(F)(F)F)ccc4[nH]3)c2)c1 (stereo not given) | 32 |
| COc1cccc(CN2CCCC(CCC(=O)Nc3ccc(C(F)(F)F)cc3)C2)c1O (stereo not given) | 15 |
| O=C(Nc1ccc(Cn2ncc(N3CCCNCC3)c(Cl)c2=O)cc1)Nc1ccc(-c2ccccc2)cc1 | 12 |
| Cn1cncc1-c1ccc2ncnc(Nc3ccc(OCc4ccccc4)cc3)c2c1 | 4 |
| CCC(=O)c1ccc(-c2ccc(=O)n(CC(=O)N(CCN(CC)CC)Cc3ccc(-c4ccc(C(F)(F)F)cc4)cc3)n2)cc1 | 91 |
| CC(Cc1ccc(NC(=O)c2ccc(NCCc3ccccc3)cc2)cc1)NCCc1cccc(Cl)c1.Cl (stereo not given) | 25 |
| O=C1C(c2ccccc2)=C(Nc2cccc([N+](=O)[O-])c2)c2ccccc21 | 0 |
| CN(Cc1cccc(O)c1)C1CCN(c2cc(NC(=O)c3cccc(F)c3)ccn2)CC1.O=C(O)C(F)(F)F | 0 |

| SMILES | Inhibition [%] |
| --- | --- |
| CC(C)C1C(O)=C(c2ccc3ccccc3c2)C(=O)N1Cc1ccsc1 (stereo not given) | 11 |
| C=CCn1c(Sc2ccc(C#N)c([N+](=O)[O-])c2)nnc1-c1cc(OC)cc(OC)c1 | 12 |
| CCCN(Cc1nnc(-c2cccs2)o1)C(=O)CSc1nnnn1-c1cc(C)cc(C)c1 | 2 |
| NC(=O)c1ccccc1OCC(=O)Nc1cccc(-c2cccc(-c3nc4ccccc4[nH]3)c2)c1 | 23 |
| COc1cc(NC(=O)c2sc(-c3ccc(Cl)cc3)cc2NC(=O)CN2CCCC2)ccc1OCCN1CCCC1.Cl | 29 |
| Cc1ccc(Oc2ccc(NC(=O)CNc3ccccc3N3CCCC3=O)cc2)cc1 | 14 |
| Cl.N#Cc1ccc2c(c1)CCN(CCC1CCC(NC(=O)/C=C/c3ccc4[nH]ccc4c3)CC1)CC2 (stereo not given) | 2 |
| CCOC(=O)c1ccc(NC(=O)Nc2cccc(-c3ccc(-c4nc5ccccc5[nH]4)cc3)c2)cc1 | 54 |
| O=C(O)C(F)(F)F.Oc1ccc(CCCNc2nc(NCc3cccc4ccccc34)nc(NC3CCNCC3)n2)cc1 | 8 |
| CN(C)Cc1c(O)ccc2[nH]c(-c3cccc(F)c3)nc12 | 9 |
| O=[N+]([O-])c1ccccc1/C=N/Nc1ccnc2ccc(C(F)(F)F)cc12 | 6 |
| Cc1ncccc1C(=O)Nc1cccc(-c2cccc(-c3nc4cc(C(F)(F)F)ccc4[nH]3)c2)c1 | 34 |
| COc1cc(NC(=O)CCCN2CCN(c3cccc(Cl)c3Cl)CC2)ccc1N1CCN(C(C)C)CC1.Cl | 31 |
| CN1CCC(C(=O)Nc2ccc(-c3ccc(-c4nc5cc(C(F)(F)F)ccc5[nH]4)s3)cc2)CC1 | 53 |
| CCOc1c(Cl)cc(Cl)cc1CNCCCNc1nc2ccccc2[nH]1.Cl | 18 |
| Cc1ncccc1-c1cccc2c(NC(=O)Nc3ccc4nccc(N5CCN(C)CC5)c4c3)cccc12.Cl | 19 |
| Clc1ccc(CNCCCCCCNCc2ccc(Cl)cc2)cc1.O=C(O)c1ccc2ccccc2c1O | 53 |
| O=C(/C=C/C=C/c1ccccc1)NCCCCCN1CCC(c2c[nH]c3ccccc23)CC1 | 28 |
| Cc1ccc2nc(C)cc(Nc3ccccc3O)c2c1.Cl | 0 |
| Cc1ccc(Cc2c(C)nc3nc(N)nc(N)c3c2C)cc1.Cl | 60 |
